The text below walks through data of PubChem BioAssay AID493200 (National Center for Advancing Translational Sciences (NCATS), 2011).

Inconclusive results are not listed. A call without a number means that no potency is given here. Calls of active or inactive are those of the source. Calls come from the whole dose curve; as a rule, active = well fitted activation curve with a large enough effect; inconclusive = small, poorly fitted or top-dose-only effect; inactive = no such curve, though single readings can be large or run the other way.
Potency is the fitted concentration of half-maximal effect.

A short description of this assay: qHTS Assay for Rab9 Promoter Activators: Initial hit validation from the primary screen. As to conditions: Huh7 Rab9 promoter luciferase reporter, 24 h; series mostly up to 46.1 µM. From the text: NIH Chemical Genomics Center [NCGC] NIH Molecular Libraries Probe Production centers Network [MLPCN] MLPCN Grant: MH089537-01 Assay Submitter (PI): Yiannis A. Ioannou NCGC Assay Overview: Niemann Pick Type C (NPC) is a rare neurodegenerative lipidosis that is characterized by lipid storage in the endosomal/lysosomal system. Treatment modalities for this devastating disease are currently non-existent due to the severe obstacles associated with accessing the central nervous system with proteins or genes (Ioannou, 2000). We have developed a new paradigm, termed "Orphan Receptor Bypass Therapy" (ORByT), to address these disorders. This paradigm posits the existence of endogenous "suppressor" proteins whose expression can dramatically improve LSD pathogenesis. The goal is the identification/discovery of small chemical compounds that can modulate the expression of these proteins and provide a new treatment modality for these devastating disorders. One such protein whose overexpression reverses aspects of the NPC phenotype is Rab9. We have developed and optimized a cell based luciferase reporter assay in 1536 well format for the identification of up-regulators of the Rab9 promoter. This assay presents data on the validation of hits from the primary screen.
The Rab9 promoter is cloned in front of the luciferase reporter gene, therefore […] promoter activation results in luciferase expression. Frozen stock of the Rab9 promoter transfected Huh7 cells were obtained from the laboratory of Dr. Yiannis Ioannou (The Mount Sinai School of Medicine, New York, NY). Cells were propagated and maintained at NCGC in medium containing RPMI-1640 supplemented with 10% FBS, 2mM L-glutamine, and 50ug/ml penicillin/streptomycin. Cells were harvested in and plated for assays in OP-MEM I reduced-serum medium supplemented with 10% FBS. The Amplite luciferase reporter gene assay kit was purchased from ABD Bioquest and prepared/stored according to manufacturers recommendations. qHTS Assay Setup: 1.Dispensed 5ul of Huh7 cells stably expressing Rab9-luciferase at a density of 1500 cells per well 1536-well plates. 2.Incubate cells at 37C, 5% CO2, and 95% humidity for 2 hours. 3.Transferred 23nl per well of compound in DMSO solution. 4.Incubated at 37C, 5% CO2, and 95% humidity for 24 hours. 5.Dispensed 3ul per well of Amplite reagent(ABD Bioquest) per well. 6.Incubate at ambient for 10 minutes. 7.Read using the luminescence protocol on the ViewLux plate reader (Perkin Elmer).
Turning to `Cc1ccc(C(=O)NC2CCN(CC(=O)Nc3c(C)cc(C)cc3C)CC2)cc1`, the Potency result is “inactive”.

Turning to `CC(=O)[C@@H]1[C@@H](C(=O)c2ccc(C)cc2)[C@]2(C(=O)Nc3ccccc32)[C@H]2C=Cc3cc(F)ccc3N12`, the Potency entry was “inactive”. The result for `CC1=C(C(=O)OC2CCCC(C)C2)C(c2ccccc2)NC(=O)N1` (stereo not given) reads “inactive”. Next, `O=C(NC(=S)Nc1ccc(CN2CCCCC2)cc1)c1cc2ccccc2o1`: “inactive”; `Cc1csc(NC(=O)CSc2nnc(-c3ccncc3)o2)n1`: 25000 nM (active). The result for `COCCNC(=O)C1CCC(CNS(=O)(=O)c2ccc(F)cc2)CC1` (stereo not given) reads “inactive”; that for `Brc1ccccc1-c1nnc(CSc2nnc3sc4ccccc4n23)o1`, “inactive”. Turning to `CC(=O)Nc1ccc(-c2csc(Nc3ncccn3)n2)cc1`, the Potency was 353 nM (active). Next, `O=C(Nc1nc2ccc(F)cc2s1)c1ccc(N2CCCC2=O)cc1`: 199 nM (active).

Take `Cc1ccc(C(=O)Nc2ccc(N3CCN(C)CC3)nc2)cc1`: the Potency was 25000 nM (active). Take `CCC(=O)N1c2ccccc2NC2=C(C(=O)CCC2)C1c1ccc(N(C)C)cc1` (stereo not given): the Potency entry was “inactive”. The result for `COc1ccc(-c2nnc(SCC(=O)/C(C#N)=C(\C)N)o2)cc1` reads 315 nM (active); that for `Cc1ccc(C(=O)Nc2nnc(S(=O)(=O)N3CCOCC3)s2)cc1`, “inactive”; that for `Cc1nn(CCCC(=O)NCc2ccc(F)cc2)c(C)c1[N+](=O)[O-]`, “inactive”. Next, `Cc1ccc2c(c1)sc1nc(=O)n(-c3ccccc3)c(=O)n12`: 499 nM (active).

Take `CC(Sc1nnc(C(F)(F)F)n1C)C(=O)Nc1ccc(S(N)(=O)=O)cc1` (stereo not given): the Potency entry is “inactive”. The result for `CCOC(=O)CSc1nc2cc3c(cc2cc1C#N)OCO3` reads 888 nM (active). Next, `O=C(NCCc1c[nH]c2ccccc12)C(=O)NCC(c1ccco1)N1CCN(c2ccccc2F)CC1` (stereo not given): “inactive”; `Nc1ccccc1C(=O)N/N=C1/C2CN3CCN(C2)CC1(Cc1ccccc1)C3`: “inactive”. The result for `Cc1ccc(N(O)C(=O)NCCCCNC(=O)N(O)c2ccc(C)cc2)cc1` reads 15800 nM (active); that for `O=[N+]([O-])c1cnccc1Nc1ccc(F)cc1`, “inactive”. For the compound `Nc1ccc(C(=O)Nc2ccccc2N)cc1`, the Potency is 15800 nM (active).

Turning to `CC1CCc2sc(C(=O)NNC(=S)NC3CC3)cc2C1` (stereo not given), the Potency is 19900 nM (active). Next, `NC(=O)C(=O)NN=C1C2CC3CC(C2)CC1C3`: “inactive”; `C=CCn1c(C)nnc1SCC(=O)Nc1nccs1`: “inactive”; `CCOC(=O)c1ccc(NC(=O)Oc2cc(C)c(Cl)cc2C(C)C)cc1`: “inactive”. Next, `Cc1[nH]n(-c2cccc3ccccc23)c(=O)c1/C=N/c1sc2c(c1C#N)CCC2`: “inactive”; `COC(=O)CSc1nc2cc3c(cc2cc1C#N)OCO3`: 353 nM (active). The result for `COCCNC(=O)Cn1nc(-c2ccccc2)c2ccccc2c1=O` reads “inactive”. For `O=C(N/N=C/c1ccc(-c2ccc(Br)cc2)o1)c1ccc2c(c1)OCO2`, the Potency result was “inactive”. Next, `CCN(CC(=O)N(CC(C)C)c1c(N)n(CC(C)C)c(=O)[nH]c1=O)Cc1nc2ccccc2c(=O)[nH]1`: “inactive”. Next, `Cc1c(C(O)CN2CCN(Cc3ccc4c(c3)OCO4)CC2)c2ccccc2n1C` (stereo not given): “inactive”. Next, `COc1ccccc1C(=O)Nc1nnc(SCC(=O)NC2CCCC2)s1`: 888 nM (active). Take `CCOC(=O)c1cc2sccc2n1CC(=O)N1CCCc2ccccc21`: the Potency result was “inactive”. Next, `Cn1c(CCN2CCN(c3ccccc3)CC2)nc2cc(NC(=O)c3ccco3)ccc21`: “inactive”; `Cc1cccc(N2CCN(C(=S)c3ccccc3)CC2)c1`: “inactive”; `O=C(CSc1nnc(Cc2cc(=O)[nH]c(=O)[nH]2)n1-c1ccc(Cl)cc1)NC1CCCC1`: “inactive”. Consider `CC(=O)c1cccc(NC(=O)N2CCOCC2)c1`, for which the Potency entry was “inactive”.

With `COc1cccc(C2Nc3ccccc3NC3=C2C(=O)CC(C)(C)C3)c1` (stereo not given), the Potency result is “inactive”. The result for `CCOCC(=O)Nc1c(C(=O)Nc2ccc3c(c2)OCCO3)oc2ccccc12` reads 628 nM (active).
